Screening data as filed in PubChem.
Only some compounds are listed: those with a hit (about 3.3% of all), similar ones and a draw of the others.
HTT aggregate – qHTS Multiplex Assay to Identify Dual Action Probes in a Cell Model of Huntington: Aggregate Formation (GFP). PC12 HttQ103-GFP aggregates, Acumen cytometry, 40 h. Potency, µM (doses to about 46.1 µM), inactives show at the top dose activity change, negative = inhibition, hits mostly inhibitors. actives 1.1% (n = 220,000); also: potency is read from the fitted curve at half-maximal effect; % is scaled to controls: 0 for no effect and ±100 for the full control effect; nearly all actives have a fitted effect of over 60% in size
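Ecdysone-promoter PC12 model expressing HTT exon 1 Q103 fused to GFP, induced by tebufenozide at 100 nM final. Compounds titrated; aggregates sized 1–25 µm scored on a 488 nm laser cytometer.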
NPSR antagonist – qHTS Assay for Antagonists of the Neuropeptide S Receptor: cAMP Signal Transduction; actives 1% (n = 220,000); CHO-NPSR cells, cAMP TR-FRET, antagonist mode; AID 1461, 2008; Potency, µM (highest dose often 38.3 µM), for inactives: at the highest dose activity change, negative = inhibition, hits mostly inhibitors; Q6W5P4; also: potency is read from the fitted curve at half-maximal effect; % is scaled to controls: 0 for no effect and ±100 for the full control effect; nearly all actives have a fitted effect of over 50% in size
PNC assembly inh – High Content Assay for Compounds that inhibit the Assembly of the Perinucleolar Compartment | activity change (PNC), negative = inhibition, % at 10 µM | AID 2417, 2010 | actives 3.1% (n = 140,000) | PC3M PTB-GFP, PNC prevalence imaging, 16 h; hits give low values;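 active = readout at or below -70, meaning at least 70% loss of cells showing the perinucleolar compartment, a nuclear body marking cancer cells; inconclusive = readout between -30 and a set limit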;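 also: plate controls were DMSO wells for no effect and camptothecin positive control wells for full effect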
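Compounds are pinned in duplicate onto adhered PC3M cells stably expressing GFP-tagged PTB and incubated 16 h at 37 C. Cells are then fixed, nuclei stained with Hoechst, and PNC-positive cells counted.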
12-hLO inh – qHTS Assay for Inhibitors of 12-hLO (12-human lipoxygenase); actives 0.12% (n = 150,000); purified 12-hLO, xylenol orange hydroperoxide absorbance; AID 1452, 2008; Potency, µM (titrated, usually from 57.1 µM), for the others: at the top dose activity change, negative = inhibition, usual class: inhibitors; Polyunsaturated fatty acid lipoxygenase ALOX12 (Homo sapiens), P18054; also: potency is read from the fitted curve at half-maximal effect; % is scaled to controls: 0 for no effect and ±100 for the full control effect; nearly all actives have a fitted effect of over 55% in size
Target sequence (P18054 whole entry, looked up): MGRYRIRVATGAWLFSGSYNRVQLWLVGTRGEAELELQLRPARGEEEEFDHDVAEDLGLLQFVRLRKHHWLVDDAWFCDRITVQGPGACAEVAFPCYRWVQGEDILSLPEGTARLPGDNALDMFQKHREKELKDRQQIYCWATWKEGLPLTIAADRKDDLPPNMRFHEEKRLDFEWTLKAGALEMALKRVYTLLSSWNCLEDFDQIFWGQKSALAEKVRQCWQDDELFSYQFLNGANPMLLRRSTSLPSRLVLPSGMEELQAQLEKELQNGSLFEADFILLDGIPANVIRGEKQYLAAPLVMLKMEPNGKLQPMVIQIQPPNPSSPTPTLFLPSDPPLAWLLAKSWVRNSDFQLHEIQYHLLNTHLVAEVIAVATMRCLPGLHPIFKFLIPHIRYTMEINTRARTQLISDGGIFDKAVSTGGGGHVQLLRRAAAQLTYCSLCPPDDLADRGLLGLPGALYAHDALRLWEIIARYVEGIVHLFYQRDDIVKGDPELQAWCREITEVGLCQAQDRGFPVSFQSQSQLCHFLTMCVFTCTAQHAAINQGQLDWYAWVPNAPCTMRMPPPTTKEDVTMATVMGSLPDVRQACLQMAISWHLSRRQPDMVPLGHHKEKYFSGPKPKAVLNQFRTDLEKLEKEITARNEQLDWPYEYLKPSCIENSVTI
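Hydroperoxide formation by human 12-lipoxygenase from 40 uM arachidonic acid was followed colorimetrically via ferric-xylenol orange complex, using the 573/405 nm absorbance ratio. Enzyme concentration was 150 nM, with 30 min reaction at room temperature.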
HTT ATP protect – qHTS Multiplex Assay to Identify Dual Action Probes in a Cell Model of Huntington: Cytoprotection (ATP); actives 0.14% (n = 230,000); AID 1471, 2008; PC12 HTT-Q103 induced, cytoprotection, ATP luminescence, 40 h; Potency, µM (series often up to 56.4 µM), inactives show cytoprotection (ATP increase), usual class: activators; also: potency is read from the fitted curve at half-maximal effect; % of control where 0% means no effect; nearly all actives have a fitted effect of over 45% in size
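Cells were plated at 1500 per well in phenol red-free DMEM with 5% equine and 5% calf serum. Tebufenozide (100 nM final) and compounds were added, then ATPlite reagent, and luminescence was read.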
IMPase inh – qHTS Assay for Identifying the Cell-Membrane Permeable IMPase Inhibitors | CHO-M1 cells, IP1 accumulation, HTRF TR-FRET ratio | inhibition (IP1 accumulation), % at 46.1 µM | 120,000 tested, under 10 active; active = well fitted curve in the direction sought with a large enough effect in the signal ratio, not every such curve was filed as active; inconclusive = small, poorly fitted or top-dose-only effect, or a change in a side signal; inactive = no such curve, though single readings can be large or run the other way; the % refers to the signal ratio;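 also: cells stimulated with carbachol in lithium chloride buffer; plate controls were DMSO basal wells for no effect and reference inhibitor wells for full effect; higher means more IMPase inhibition seen as more IP1 and lower FRET ratio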
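Cellular IMPase inhibition is scored as a rise in cytosolic IP1, detected by competitive TR-FRET between d2-labelled IP1 and a europium anti-IP1 antibody. M1-expressing CHO cells were stimulated with carbachol for 30 min at 37C, with lithium (50 mM LiCl) present in the buffer.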
Starred values were filed as active, the others as inactive; ? = inconclusive; . = not tested or not shown; [ ] = dose if it differs, or a comment. Unless noted, calls follow the shape of the dose curve; as a rule, active = well fitted curve in the direction sought with a large enough effect; inconclusive = small, poorly fitted or top-dose-only effect, or another doubt; inactive = no such curve, though single readings can be large; an effect the other way counts as inactive or inconclusive.

SMILES	HTT aggregate	NPSR antagonist	PNC assembly inh	12-hLO inh	HTT ATP protect	IMPase inh
O=[N+]([O-])c1ccc(N=Nc2c(Cl)cc(O)cc2Cl)cc1	-35%[9.22 µM]	7.9µM*	.	.	-44%[10 µM]	.
Cc1ccc(-n2c(C)cc3c2CC(C)(C)CC3=O)cc1C	5%	-18%[46.1 µM]	-85*	-5%	-6%	2
COc1ccc(C/C(O)=C(\C#N)c2nc3ccccc3s2)cc1	13µM*	7%[46.1 µM]	?	-5%	6%[10 µM]	4
Cc1cc(N2CCN(c3nc4ccccc4s3)CC2)n2ncnc2n1	11µM*	-1%[46.1 µM]	24	5%	-19%	16
O=C1/C(=C/c2ccccn2)COc2ccccc21	15%	16%	.	.	-15%	.
CN(C)CCNc1nc2c(c(=O)n(C)c(=O)n2C)n1C	.	.	.	-5%[11.4 µM]	9%[10 µM]	.
COc1ccc(NC(=S)N2CCN(c3ccccn3)CC2)cc1OC	13%	-12%[46.1 µM]	-115*	-3%	1%[10 µM]	3
Cc1ccc(Nc2nc(N)nc(CCl)n2)cc1	1%[9.22 µM]	-28%	.	.	9%[10 µM]	.
Cc1cccc2[nH]c3c(N4CCC5(CC4)OCCO5)ncnc3c12	22µM*	-4%[46.1 µM]	?	-5%	-55%	-2
O=S(=O)(C[C@H](O)C(Cl)(Cl)Cl)NNc1ccccc1	.	.	.	-6%[11.4 µM]	-2%[10 µM]	.
CC(=O)c1ccc(N2CCN(C(=O)c3ccc4c(=O)n(-c5ccccc5)c(=O)[nH]c4c3)CC2)cc1	-1%	-5%	-108*	1%	-12%[10 µM]	-2
COc1ccc(-c2nc(N3CCCCCC3)sc2C(=O)c2ccccc2)cc1	?	5µM*	112	-1%	-17%	-6
CCc1c(C)nc2ncnn2c1N1CCC(C(=O)N2CCN(c3ccccc3)CC2)CC1	0%	4%[46.1 µM]	-88*	3%	-21%	0
O=C(CN1C2=NCCCN2c2ccccc21)c1cccc(Br)c1	4µM*	13%	19	-4%	-97%[10 µM]	.
O=C1C2C3C=CC(CO)(O3)C2C(=O)N1c1ccccc1-c1ccccc1 (stereo not drawn)	?	6.3µM*	17	?	-136%	15
Cn1c2c(c(=O)n(C)c1=O)C(C(F)(F)F)(C(F)(F)F)N=C(c1ccc(Cl)cc1)N2	1.3µM*	-14%[46.1 µM]	30	1%	-65%	6
CCOC(=O)Cn1c(=NC(=O)c2cc(-c3cccs3)nc3ccccc23)sc2cc(S(N)(=O)=O)ccc21	-15%	-33%	-10	-2%	17%[10 µM]	.
O=C(O)CCn1[nH]c(=O)ccc1=O	-5%	-5%[46.1 µM]	-100*	3%	-8%[10 µM]	-10
O=C(CC1NCCNC1=O)Nc1ccc2c(c1)OCO2 (stereo not drawn)	13%	-3%[46.1 µM]	-91*	0%	-10%	5
CCC(C)[C@H](NC(=O)Nc1ccc(S(N)(=O)=O)cc1)C(=O)OC (stereo partly drawn)	-18%[9.22 µM]	4%	.	.	-2%[10 µM]	.
CCCn1c(C)nc2c(NCC(C)(C)CN(C)C)nc(C)nc21	.	.	.	-2%	15%	.
Cc1cc(=O)oc2cc(O)ccc12	8%[20.6 µM]	.	.	2%[25.6 µM]	5.6µM*	-17[20.6 µM]
CCOC(=O)c1c[nH]c2cc(OCC(C)C)c(OCC(C)C)cc2c1=O	-11%	.	.	.	-49%	.
CCCCC[C@H](O)/C=C/[C@H]1[C@H](O)CC(=O)[C@@H]1C/C=C\CCCC(=O)O	2%	.	.	-1%	?	.
O=C(NC(Cc1c[nH]c2ccccc12)C(=O)Nc1ccc(F)c([N+](=O)[O-])c1)c1cccs1 (stereo not drawn)	-12%	?	-119*	-9%	-18%[10 µM]	15
SMILES	HTT aggregate	NPSR antagonist	PNC assembly inh	12-hLO inh	HTT ATP protect	IMPase inh
O=C(Nc1ccc(OCC(F)(F)C(F)F)c(C(F)(F)F)c1)c1ccccc1O	5µM*	7.9µM*	?	-7%	-3%[10 µM]	-1
COc1cc2nc(CN(C)Cc3ccc(C(C)(C)C)cc3)[nH]c(=O)c2cc1OC	-4%	-14%	.	.	-165%	.
CCn1c(CSc2nc3ccccc3[nH]2)n[nH]c1=S	5%	-3%[46.1 µM]	-122*	3%	5%[10 µM]	-2
C[C@]12CCC(=O)C=C1CC[C@@H]1[C@@H]2[C@@H](O)C[C@@]2(C)[C@H]1CC[C@]2(O)C(=O)COP(=O)(O)O	-12%	.	.	.	-30%	.
Cc1ccc(C2CC(=O)Oc3ccc(C(C)(C)C)cc32)cc1 (stereo not drawn)	.	.	.	-7%[0.00818 µM]	28µM*	.
O=C(CSc1nnc2scc(-c3ccc(Cl)cc3)n12)Nc1ccccc1F	.	.	.	.	.	9
COc1ccc(N(C)C2=NS(=O)(=O)c3ccccc32)cc1	-23%	-13%[46.1 µM]	-101*	-1%	-50%[10 µM]	-3
CCC1CCc2nc3sc(C(=O)Nc4ccc(F)cc4F)c(N)c3cc2C1 (stereo not drawn)	.	.	.	.	.	-5
CC(C)CN1CC[C@@]2(CCCN(S(=O)(=O)c3ccccc3)C2)C1	.	.	.	-3%	?	.
Cc1ccc(N2C(=O)c3ccccc3C2C(=O)c2ccc(C)c(C)c2O)cc1 (stereo not drawn)	19%[9.22 µM]	?	.	.	24%[10 µM]	.
O=C(CSc1nnc2ncccn12)N1CCCCCC1	0.56µM*	1%[46.1 µM]	?	-1%	-14%	1
CCOC(=O)c1[nH]c(C)c(CN(C(C)=O)c2ccc(OCC)cc2)c1C	8%[9.22 µM]	46%	.	.	7%[10 µM]	.
COc1ccc(/C=C2\CCn3c2nc2cc(C(=O)O)ccc2c3=O)cc1O	-6%	-28%[46.1 µM]	-96*	-10%	-19%[10 µM]	?
CCSc1nc(-c2ccccc2)c(C#N)c(=O)[nH]1	-7%	18%[46.1 µM]	29	0%	-12%	?
COc1ccccc1N1CCN(C(=O)CSc2ncnc3scc(-c4ccccc4)c23)CC1	-25%	-25%	22	-2%	9%[10 µM]	13
CCCOc1cc(C)c(S(=O)(=O)N2CCOCC2)cc1C	-11%	6%	?	-7%	14%[10 µM]	.
COc1ccc(NC(=O)CN2CCCCC2)c([N+](=O)[O-])c1	-8%	-6%[46.1 µM]	-90*	2%	3%[10 µM]	3
O=C(COC(=O)C1(c2ccc(F)cc2)CCCC1)N1CCc2ccccc21	1%	-53%	-109*	1%	.	.
